# aSyn 5UTR act: Activators working through SNCA 5'UTR binding (MLPCN); alpha-synuclein 5'UTR reporter, activators screen; activity score, % (tested at 7.5 µM), hits read low; 300,000 compounds, 7.1% hits; in the data active means activity score below about -60%
# An asterisk follows results filed as active. Not all results are given here.
SMILES,aSyn 5UTR act
Cc1ccc(Nc2nnc(SCC(=O)Nc3cccnc3Cl)s2)cc1C,-109*
O=C(Cc1nc2ccccc2[nH]c1=O)c1ccccc1,-172*
COC(=O)/C=C1\C(=O)N(c2nc3ccc(OC)cc3s2)C(=S)N1c1ccc(F)cc1,-69*
CCCCCC(C)NC(=S)NC(=O)c1cc(S(=O)(=O)N2CCOCC2)ccc1C (stereo not drawn),66
S=C(NCCc1cccc(Cl)c1)NC1CCCCC1,-118*
Cc1nc2oc3ccc(Cl)cc3c(=O)c2cc1C(=O)O,-62*
COc1ccc2c(c1)O[C@H](c1ccc3c(c1)OCO3)[C@@H](O)C2=O,-86*
Clc1ccc2c(c1)C1OCCC1C(c1ccco1)N2 (stereo not drawn),-125*
CC1C(=O)NN=C1C(=O)N/N=C\C(Br)=C\c1ccccc1 (stereo not drawn),-134*
N#Cc1nc(-c2ccc(Cl)cc2)oc1NCc1ccco1,-108*
O=C(Nc1ccccc1O)c1ccc(NC(=O)C2CC2)cc1,-805*
COc1ccc(NC(=O)c2cc3ccc(O)cc3o/c2=N\O)cc1,-155*
CCN(CC)CCn1c2ccccc2c2cnc(N)c(C#N)c21,-655*
CCCSc1nnc(-c2c[nH]c3ccccc23)n1C,-78*
O=C(NCSc1ccccc1)c1ccccc1,-94*
CCOc1cc(/C=C2\SC(=S)N(Nc3ccccc3)C2=O)ccc1O,-165*
Cc1ccc(NC(=O)CSc2ccc(C(N)=O)cc2[N+](=O)[O-])cc1,-67*
O=C(Nc1ccccn1)c1ccc(Cl)c(S(=O)(=O)N2CCCCCC2)c1,-81*
Cc1oc(C(C)(C)C)cc1C(=O)Nc1cccc(C(=O)O)c1,-114*
COc1ccc(Nc2oc(-c3ccc(F)cc3)nc2C#N)cc1,-233*
CCN(CC)C(=O)c1sc(NC(=O)c2ccc3c(c2)OCO3)c(C(N)=O)c1C,-105*
Fc1ccc(CSc2nnc(-c3ccco3)o2)cc1,-117*
C/C(=N/NC(=O)OC(C)(C)C)c1ccco1,-86*
N#CCCN/N=C(/Cc1nc2ccccc2[nH]1)c1ccc(Cl)cc1,-67*
COc1cc(C#CC#CCN2CCCCC2)ccc1O,-81*
SMILES,aSyn 5UTR act
N#C/C(=N\Nc1ccccc1F)C(=N)N1CCCCC1,-158*
CN=c1scc(-c2ccc(OC)cc2)n1/N=C(\C)c1cccnc1,-156*
O=C(c1ccccc1)N1CCN(c2ncnc3c(-c4ccccc4)nsc23)CC1,-125*
COC(=O)c1c(-c2ccc(F)cc2)csc1NC(=O)C1CCCO1 (stereo not drawn),-85*
O=[N+]([O-])c1ccc(/C=N/Nc2ccccn2)cc1,-188*
Nn1c(SCc2cccc(F)c2)nnc1-c1cccnc1,-71*
CCOC(=O)c1sc(=NC(=O)c2ccc(OC)c(OC)c2)n(C)c1C,-69*
CC(=O)Nc1cccc(-c2csc(Nc3ccc(Cl)cn3)n2)c1,-174*
O=c1cc(-c2ccccc2)[nH]c2nc3ccccc3n12,-89*
CCCCC(=O)N1CCCC(c2nc(-c3cccc(OC)c3)no2)C1 (stereo not drawn),-141*
CC(C)(O)C#Cc1ccc(C(=O)NCc2ccccc2F)cc1,-66*
CC(=O)Nc1ccc(Nc2nc(C)c([N+](=O)[O-])c(N(C)c3ccccc3)n2)cc1,86
COC(=O)CC(=O)CSc1nc2c(cc1C#N)CCCCC2,-62*
CN(N=Nc1cccc([N+](=O)[O-])c1)c1cccc([N+](=O)[O-])c1,-82*
O=C(Nc1ccc(N2CCOCC2)cc1)c1cnccn1,67
N#Cc1nc(-c2cccc3ccccc23)oc1N1CCCCC1,-155*
CCC(=O)Nc1ccc2oc(-c3ccccc3Br)nc2c1,-186*
COc1ccccc1C(=O)N/N=C(\C)c1ccc(NC(=O)Cc2ccccc2)cc1,-104*
COC(=O)c1ccc(N=Cc2c(C(F)(F)F)[nH]n(C)c2=O)cc1,-65*
CC(C)N1CCc2c(sc(NC(=S)NC(=O)c3ccccc3)c2C#N)C1,-143*
Cc1cc(C)n2nc(-c3ccc(Cl)cc3)cc2n1,-129*
Cn1c(/C=C/c2ccccc2)nc2ccccc2c1=O,-137*
Cc1ccc2cc(C3C(C#N)=C(N)Oc4c3ccc3cccnc43)c(=O)[nH]c2c1 (stereo not drawn),61
Cc1ccc(/C=N/NC(=O)Cc2ccc(Cl)cc2)c(O)c1,66
Cc1ccccc1C(=O)Nc1nnc(-c2ccco2)s1,65
SMILES,aSyn 5UTR act
Cn1ccc(C(=O)Oc2ccc(C(=O)Nc3ccc(F)cc3F)cc2)n1,-122*
CCOC(=O)c1cnc2c(C(=O)OCC)cnn2c1N,-63*
O=C(Nc1ccccc1)c1ccc(-c2ccc([N+](=O)[O-])cc2)o1,-98*
COC(=O)c1c(NC(=O)/C=C/c2ccco2)sc2c1CCC2,-143*
O=c1cc(NCCc2ccccc2)c2ccccc2o1,-130*
Cc1cccc(Nc2nc(N)c([N+](=O)[O-])c(N3CCCC(C)C3)n2)c1 (stereo not drawn),59
CCn1ncc(/C=N\NC(=O)c2csc3ccccc23)c1C,-66*
COc1cc2c(cc1NC(=O)CSc1nccn1C)oc1ccccc12,-229*
COc1ccc(/C=N/NC(=O)c2[nH]c3ccc(Br)cc3c2-c2ccccc2)cc1,80
